Bioassay records from PubChem.
14-3-3g Raf – modulators of human 14-3-3 gamma - Raf peptide interaction; AID 422; inhibition, % at 40 µM; FP, 14-3-3gamma / TMR-pS259-Raf peptide binding; hit rate 0.19% among 160,000; P61981; in the data active = inhibition above about 30%
Target sequence (P61981 whole entry, looked up): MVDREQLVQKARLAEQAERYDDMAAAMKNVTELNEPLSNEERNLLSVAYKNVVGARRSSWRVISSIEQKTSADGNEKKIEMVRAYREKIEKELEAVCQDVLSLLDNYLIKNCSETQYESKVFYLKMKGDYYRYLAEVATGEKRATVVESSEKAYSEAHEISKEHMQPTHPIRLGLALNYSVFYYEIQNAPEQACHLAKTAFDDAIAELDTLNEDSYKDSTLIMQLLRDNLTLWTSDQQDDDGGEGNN
Numbers stand for hits; . = inactive. The sample as a whole holds a higher share of hits than the screen did.

SMILES	14-3-3g Raf
CC1CCC2C(=O)N(c3ccc(N(C)Cc4ccccc4)c([N+](=O)[O-])c3)C(=O)C2C1 (stereo not drawn)	38
CC(=O)N1CCc2cc(S(=O)(=O)NCCCN3CCN(C)CC3)ccc21	.
CCOc1ccc(N(C(C)C(=O)N2CCCCC2)S(C)(=O)=O)cc1 (stereo not drawn)	.
COc1ccc(OC)c(-n2c(=S)[nH]c3cc(C(=O)NC4CCCCC4)ccc3c2=O)c1	.
CCc1ccccc1NC(=O)C(=O)NCCc1ccccc1Cl	.
CCOc1ccccc1-n1c(SCC(N)=O)nnc1-c1cccnc1	.
CCCC(C)c1c(O)nc(Nc2nc(C)c3cccc(C)c3n2)[nH]c1=O (stereo not drawn)	.
O=C(NCC12C=CC(O1)C1C(=O)N(Cc3ccccc3)C(=O)C12)c1cccs1 (stereo not drawn)	.
Cc1c(Cl)c(C)c([N+](=O)[O-])c(O)c1C=Nc1ccc(C(=O)O)cc1	45.4
CCCCOC(=O)C1=C(C)NC(=S)NC1c1ccccc1OCC (stereo not drawn)	.
Cc1nc(Cl)c(C(=O)O)c(C)c1[N+](=O)[O-]	.
CCOC(=O)c1ccc2c(c1)sc(=NC(=O)c1ccc(S(=O)(=O)N3CCCCC3)cc1)n2C	.
Cc1cccc(N(CC(=O)NC2CC3CCC2C3)S(=O)(=O)c2ccccc2)c1C (stereo not drawn)	.
COc1ccc(S(=O)(=O)N2CCC(C(=O)Nc3cccc4ccccc34)CC2)cc1OC	.
Cc1ccccc1C(=O)Nc1ccccc1C(=O)Nc1ccccc1	35
O=C(Cn1c(=O)c2sccc2n(CC(=O)Nc2ccccc2)c1=O)NCc1ccco1	.
CC(C)C1=CC23CCC4C(C)(C(=O)O)CCCC4(C)C2CC1C1C(=O)N(c2ccc(O)cc2)C(=O)C13 (stereo not drawn)	.
Cc1cccc(NC(=O)CSc2nnc3c(n2)-c2cccc4cccc-3c24)c1C	.
O=C1CN(CCc2ccccc2)CC(=O)N1CCc1ccccc1	166
COC(=O)C1=C(C(=O)OC)C(c2cc([N+](=O)[O-])ccc2OCc2ccccc2Cl)c2sc(=O)[nH]c2S1 (stereo not drawn)	.
Cc1nc2ccccc2c(C(=O)O)c1C(=O)O	.
COc1ccc2nc(C)cc(Nc3ccc(F)cc3)c2c1	.
C=CC1(C)CCC2C(O1)c1ccccc1OC2(C)CCC=C(C)C (stereo not drawn)	.
CCn1cc(C(=O)NC2CCCCC2)c(=O)c2cc(S(=O)(=O)N3CCCCCC3)ccc21	.
CCSCCOC(=O)C1=C(C)NC2=C(C(=O)CC(c3ccccc3OC)C2)C1c1ccc(F)cc1 (stereo not drawn)	.
SMILES	14-3-3g Raf
O=C(CCSCc1ccc(Cl)cc1)N1CCN(c2ccccn2)CC1	.
CN1c2ccccc2C(C)(C)C12C=Nc1c(ccc3ccccc13)O2 (stereo not drawn)	83.9
CCC(C)OC(=O)C1=C(C)NC2=C(C(=O)CC(c3ccc(OC)cc3)C2)C1c1ccc(OC)c(OC)c1 (stereo not drawn)	.
O=C1CC(c2ccco2)CC2=C1C(c1ccc(Cl)cc1)C1=C(N2)c2ccccc2C1=O (stereo not drawn)	.
CCc1ccc(O)c(N=Cc2cccc(C)c2O)c1	.
COC(=O)c1c(NC(=O)c2ccc(S(=O)(=O)N(C)c3ccccc3)cc2)sc2c1CCN(C)C2	.
Cc1ccc(C)c(NC(=O)C2CCN(C(=O)c3ccc(F)cc3)CC2)c1	.
COc1ccc(OC)c(NC(=O)COc2ccccc2C(C)C)c1	.
O=C(O)c1cc(N2Cc3ccccc3C2)ccc1O	81
O=c1c2cc(F)ccc2[nH]c(=S)n1C1CCCCC1	.
CCOc1cc(C2CC(=O)Nc3c2ccc2ccccc32)cc(Br)c1OCC (stereo not drawn)	.
O=C(O)c1ccc(NC2=C(N3CCOCC3)C(=O)c3ccccc3C2=O)cc1	56
COc1cccc(CNC(=O)c2ccc(CNS(=O)(=O)c3ccc(C)cc3)cc2)c1	33.6
COc1ccc(C(=O)OCC(=O)n2c(C)c(C)c3ccccc32)cc1	.
CCOc1ccc(NC(=O)CN2CCN(CC(=O)c3ccc4c(c3)OCO4)CC2)cc1	.
Cc1sc2nc(Cc3ccccc3)n(Cc3ccccc3Cl)c(=O)c2c1C	.
CCc1nc(-c2ccc(Br)cc2)no1	.
COc1cccc(-n2c(=O)c3c(C)c(C)sc3n(CC(=O)OCc3ccccc3)c2=O)c1	.
COC(=O)c1c(NC(=O)c2cc([N+](=O)[O-])ccc2Cl)sc2c1CCC(C)C2 (stereo not drawn)	.
Cc1cccc(NC(=O)CSc2nc3c(cnn3-c3ccc(F)cc3)c(=O)[nH]2)c1	.
Cc1cccc(N(CC(=O)Nc2c(C)cccc2C)S(=O)(=O)c2ccccc2)c1C	.
COC(=O)c1c(Cl)nc(Cl)c([N+](=O)[O-])c1Cl	56
CCCCN(C)C(=O)c1cnc(Nc2ccc(C)c(Cl)c2)c2ccccc12	.
CCOc1ccccc1CN1CCC(N2CCCCCC2)CC1	.
CCCCN(CC)C(=O)C1c2ccccc2C(=O)N(C)C1c1c[nH]c2ccccc12 (stereo not drawn)	.
SMILES	14-3-3g Raf
COc1ccc(Nc2cc(C)nc3ccccc23)cc1	38.3
CN1C(=O)C(C(=O)c2ccccc2)C2CC1(C)Oc1cc(O)ccc12 (stereo not drawn)	.
CCOC(=O)c1ccc(Nc2ncnc3c2cnn3-c2ccc(OC)cc2)cc1	.
CC(=O)Oc1c(C)cc(O)c2ccccc12	.
Cc1ccc(C2=NN(C(=O)C3CC3)C(O)(C(F)(F)F)C2)cc1 (stereo not drawn)	.
O=[N+]([O-])c1ccc2c(c1)c1c3n2CCNC3CCC1 (stereo not drawn)	.
O=C(O)Cn1c(-c2ccccc2)nc2ccccc21	.
Nc1nonc1C(=O)OCC(=O)Nc1ccccc1	.
COc1cccc(NC(=O)CSc2nc3ccc(N4CCOCC4)cc3c(=O)n2Cc2ccc3c(c2)OCO3)c1	.
O=C(c1cccs1)N1CC(=O)N(CCc2ccccc2)C(=O)C1	.
OC(CN1CCOCC1)CN1CCOCC1	.
COCCNC(=O)C(=O)Nc1cc(Cl)ccc1OC	.
CC(C)Cn1c(C=Cc2ccc(Cl)cc2)nc2ccccc21	.
Cc1c(Cl)c(C)c([N+](=O)[O-])c(O)c1C=Nc1cccc(C(=O)O)c1	.
O=C(O)C1Sc2[nH]c(=O)sc2C2c3ccccc3OC(=O)C12 (stereo not drawn)	.
CCN(CC)c1nc(C)nc2sc(C(=O)NCCCOC)c(C)c12	.
COc1ccc(-c2n[nH]c3c2C(c2ccc(OC)cc2)N(c2ccc(Br)cc2)C3=O)cc1 (stereo not drawn)	.
CSc1nnc2c(n1)OC(C1CC=C(C)CC1C)Nc1ccc(Br)cc1-2 (stereo not drawn)	.
CCCSc1nnc2c(n1)OC(c1ccco1)Nc1ccccc1-2 (stereo not drawn)	.
COc1ccc(S(=O)(=O)NCCC(=O)NCc2cccnc2)cc1	55.9
CCCCSc1nnc2c(n1)OC(c1cccc(OC)c1OC)Nc1ccccc1-2 (stereo not drawn)	.
Cc1ccc(N2C(=O)C(Cl)=C(Cl)C2=O)cc1	.
Cc1cccc(CN2CCN(CC(=O)N3CCOCC3)C2=O)c1	.
